{"source": "PubChem BioAssay AID1362", "about": "(SRMLSC, 2008)", "test": "growth inhibition of WT strain, primary screen, mitochondrial fusion inhibitor project, WT and mutant strains, chemical genetic (AID 1362)", "conditions": "mitochondrial fusion phenotypic screen, at 10 µM", "key": {"[1]": {"conditions": "WT strain, growth inhibition, stronger effect = higher value"}}, "note": "Among all 190,000 compounds or so, about 4,000 (2.1%) were called active. This is one part of a sample in which actives are shown more often than they occur. No stated cut-off is given here; in the data, active means inhibition above about 58%; inactive means the rest, inconclusive results apart; tested in S. cerevisiae."}
{"compound": "CS(=O)(=O)N(CC(O)Cn1c2ccccc2c2ccccc21)c1cccc2ccccc12", "note": "(centres undefined)", "values": [{"measurement": "inhibition", "setting": "[1]", "value": "31.9% (inactive)"}, {"measurement": "inhibition", "setting": "mutant strain inhibition", "value": 7.33, "unit": "%"}]}
{"compound": "CC1CC(C)CN(CCC(=O)Nc2ccc3c(c2)CCC3)C1", "note": "(centres undefined)", "values": [{"measurement": "inhibition", "setting": "[1]", "value": "2.25% (inactive)"}, {"measurement": "inhibition", "setting": "mutant strain inhibition", "value": 2.32, "unit": "%"}]}
{"compound": "O=C(OCC(=O)N1CCOCC1)c1ccc(N2CCOCC2)c([N+](=O)[O-])c1", "values": [{"measurement": "inhibition", "setting": "[1]", "value": "-7.83% (inactive)"}, {"measurement": "inhibition", "setting": "mutant strain inhibition", "value": -1.16, "unit": "%"}]}
{"compound": "CCCCN(CC)CCNC(=O)CCNC(=O)Cn1ccc2ccccc2c1=O", "values": [{"measurement": "inhibition", "setting": "[1]", "value": "-12.2% (inactive)"}, {"measurement": "inhibition", "setting": "mutant strain inhibition", "value": 5.97, "unit": "%"}]}
{"compound": "CC(NC(=S)Nc1ccc(OC(F)F)cc1)c1ccc(F)cc1", "note": "(centres undefined)", "values": [{"measurement": "inhibition", "setting": "[1]", "value": "42.7% (inactive)"}, {"measurement": "inhibition", "setting": "mutant strain inhibition", "value": -13.6, "unit": "%"}]}
{"compound": "O=C(CN1CCN(c2ccc(Cl)cc2)CC1)NCc1cccs1", "values": [{"measurement": "inhibition", "setting": "[1]", "value": "14.4% (inactive)"}, {"measurement": "inhibition", "setting": "mutant strain inhibition", "value": -1.49, "unit": "%"}]}
{"compound": "Cc1ccc(OCc2n[nH]c(=S)n2-c2ccccc2)cc1", "values": [{"measurement": "inhibition", "setting": "[1]", "value": "11.4% (inactive)"}, {"measurement": "inhibition", "setting": "mutant strain inhibition", "value": 20.6, "unit": "%"}]}
{"compound": "COc1cccc(/C=N/NC(=O)c2cccc([N+](=O)[O-])c2)c1OS(=O)(=O)c1ccc(C)cc1", "values": [{"measurement": "inhibition", "setting": "[1]", "value": "-5.41% (inactive)"}, {"measurement": "inhibition", "setting": "mutant strain inhibition", "value": -3.16, "unit": "%"}]}
{"compound": "CN(C)CC(O)COc1ccc(C(C)(C)c2ccc(OCC(O)CN(C)C)cc2)cc1", "note": "(centres undefined)", "values": [{"measurement": "inhibition", "setting": "[1]", "value": "-19.2% (inactive)"}, {"measurement": "inhibition", "setting": "mutant strain inhibition", "value": -3.67, "unit": "%"}]}
{"compound": "COc1c(F)c(F)c(C(=O)O)c(Nc2ccccc2C)c1F", "values": [{"measurement": "inhibition", "setting": "[1]", "value": "74.2% (active)"}, {"measurement": "inhibition", "setting": "mutant strain inhibition", "value": 15.4, "unit": "%"}]}
{"compound": "O=C(COC(=O)CNS(=O)(=O)c1ccccc1)NC12CC3CC(CC(C3)C1)C2", "values": [{"measurement": "inhibition", "setting": "[1]", "value": "4.93% (inactive)"}, {"measurement": "inhibition", "setting": "mutant strain inhibition", "value": -2.93, "unit": "%"}]}
{"compound": "Cc1cccc(-n2cc(CN3CCN(C(=O)c4ncn[nH]4)CC3)c(-c3cccc(F)c3)n2)c1", "values": [{"measurement": "inhibition", "setting": "[1]", "value": "10.2% (inactive)"}, {"measurement": "inhibition", "setting": "mutant strain inhibition", "value": -17.8, "unit": "%"}]}
{"compound": "CCC(C(=O)OCC(=O)Nc1ccc(C(=O)Nc2ccc(OC)cc2)cc1)c1ccccc1", "note": "(centres undefined)", "values": [{"measurement": "inhibition", "setting": "[1]", "value": "12.9% (inactive)"}, {"measurement": "inhibition", "setting": "mutant strain inhibition", "value": -13.4, "unit": "%"}]}
{"compound": "CC(C)(C)c1csc(NC2=NS(=O)(=O)c3ccccc32)n1", "values": [{"measurement": "inhibition", "setting": "[1]", "value": "-0.65% (inactive)"}, {"measurement": "inhibition", "setting": "mutant strain inhibition", "value": -32.5, "unit": "%"}]}
{"compound": "O=C(N/N=C/c1c(Cl)[nH]c2ccccc12)c1sc2ccccc2c1Cl", "values": [{"measurement": "inhibition", "setting": "[1]", "value": "61.8% (active)"}, {"measurement": "inhibition", "setting": "mutant strain inhibition", "value": 41.3, "unit": "%"}]}
{"compound": "COc1cc(/C=C/C(=O)OCC(=O)Nc2cccc(Oc3ccccc3)c2)ccc1O", "values": [{"measurement": "inhibition", "setting": "[1]", "value": "68.3% (active)"}, {"measurement": "inhibition", "setting": "mutant strain inhibition", "value": 29, "unit": "%"}]}
{"compound": "CCN1CCN(CC(=O)c2cc(OC)c(OC)c(OC)c2)CC1", "values": [{"measurement": "inhibition", "setting": "[1]", "value": "-2.06% (inactive)"}, {"measurement": "inhibition", "setting": "mutant strain inhibition", "value": -0.71, "unit": "%"}]}
{"compound": "Cc1ccc(NC(=S)NCc2ccccc2Cl)c(C)c1", "values": [{"measurement": "inhibition", "setting": "[1]", "value": "41% (inactive)"}, {"measurement": "inhibition", "setting": "mutant strain inhibition", "value": -1.48, "unit": "%"}]}
{"compound": "CCC(C(=O)OCC(=O)Nc1ccccc1-c1ccccc1)c1ccccc1", "note": "(centres undefined)", "values": [{"measurement": "inhibition", "setting": "[1]", "value": "70.9% (active)"}, {"measurement": "inhibition", "setting": "mutant strain inhibition", "value": -2.32, "unit": "%"}]}
{"compound": "O=C(O)c1ccc(N/N=C/c2cn(-c3ccccc3)nc2-c2cccs2)cc1", "values": [{"measurement": "inhibition", "setting": "[1]", "value": "25% (inactive)"}, {"measurement": "inhibition", "setting": "mutant strain inhibition", "value": 5.64, "unit": "%"}]}
{"compound": "COc1cc(/C=N/NC(=O)c2cc(C)n(-c3ccc(F)cc3)c2C)cc(OC)c1O", "values": [{"measurement": "inhibition", "setting": "[1]", "value": "1.5% (inactive)"}, {"measurement": "inhibition", "setting": "mutant strain inhibition", "value": 1.64, "unit": "%"}]}
{"compound": "CC(C)CC(COCc1ccc(Cl)cc1)N1CCN(C(=O)c2ccc(C(F)(F)F)cc2)CCC1=O", "note": "(centres undefined)", "values": [{"measurement": "inhibition", "setting": "[1]", "value": "35.7% (inactive)"}, {"measurement": "inhibition", "setting": "mutant strain inhibition", "value": 0.99, "unit": "%"}]}
{"compound": "CCC1CCCCN1S(=O)(=O)Cc1ccccc1Cl", "note": "(centres undefined)", "values": [{"measurement": "inhibition", "setting": "[1]", "value": "0.45% (inactive)"}, {"measurement": "inhibition", "setting": "mutant strain inhibition", "value": 1.41, "unit": "%"}]}
{"compound": "COc1ccc(NC(=O)COC(=O)CNC(=O)C2CCCCC2)cc1", "values": [{"measurement": "inhibition", "setting": "[1]", "value": "-11.9% (inactive)"}, {"measurement": "inhibition", "setting": "mutant strain inhibition", "value": 12.1, "unit": "%"}]}
{"compound": "Cc1nc(C)c(C(=O)N(c2ccc(C)c(C)c2)C(C(=O)NCc2ccco2)c2ccccc2)s1", "note": "(centres undefined)", "values": [{"measurement": "inhibition", "setting": "[1]", "value": "16.8% (inactive)"}, {"measurement": "inhibition", "setting": "mutant strain inhibition", "value": 9.51, "unit": "%"}]}
{"compound": "CCOC(=O)Cc1csc(NC(=O)CSc2nc(C)cc(=O)[nH]2)n1", "values": [{"measurement": "inhibition", "setting": "[1]", "value": "15.9% (inactive)"}, {"measurement": "inhibition", "setting": "mutant strain inhibition", "value": 18.4, "unit": "%"}]}
{"compound": "COc1ccc(CC2(CO)CCN(Cc3cnn(C)c3)CC2)cc1", "values": [{"measurement": "inhibition", "setting": "[1]", "value": "12.1% (inactive)"}, {"measurement": "inhibition", "setting": "mutant strain inhibition", "value": -0.62, "unit": "%"}]}
{"compound": "CN(C)S(=O)(=O)N1CCN(c2ccc([N+](=O)[O-])cc2)CC1", "values": [{"measurement": "inhibition", "setting": "[1]", "value": "-1.29% (inactive)"}, {"measurement": "inhibition", "setting": "mutant strain inhibition", "value": -1.53, "unit": "%"}]}
{"compound": "COc1ccc(Br)cc1CN(C)CC(=O)Nc1cc(Cl)cc(Cl)c1", "values": [{"measurement": "inhibition", "setting": "[1]", "value": "64.1% (active)"}, {"measurement": "inhibition", "setting": "mutant strain inhibition", "value": -2.55, "unit": "%"}]}
{"compound": "FC(F)(F)c1cc(-c2cccs2)nc(NCc2ccco2)n1", "values": [{"measurement": "inhibition", "setting": "[1]", "value": "6.76% (inactive)"}, {"measurement": "inhibition", "setting": "mutant strain inhibition", "value": 7.71, "unit": "%"}]}
{"compound": "COc1ccc(CN2CC(C(=O)NCCN3CCN(c4ccccc4F)CC3)CC2=O)cc1", "note": "(centres undefined)", "values": [{"measurement": "inhibition", "setting": "[1]", "value": "5.07% (inactive)"}, {"measurement": "inhibition", "setting": "mutant strain inhibition", "value": 14.3, "unit": "%"}]}
{"compound": "CCCN(CC1COc2ccccc2O1)C(=S)Nc1ccc(C)cc1", "note": "(centres undefined)", "values": [{"measurement": "inhibition", "setting": "[1]", "value": "65.7% (active)"}, {"measurement": "inhibition", "setting": "mutant strain inhibition", "value": 33.2, "unit": "%"}]}
{"compound": "CC(C)N(Cc1ccccc1)C(=O)COC(=O)c1cnccn1", "values": [{"measurement": "inhibition", "setting": "[1]", "value": "-8.68% (inactive)"}, {"measurement": "inhibition", "setting": "mutant strain inhibition", "value": -4.78, "unit": "%"}]}
{"compound": "O=C(CN1C(=O)/C(=C\\c2ccc(C(F)(F)F)cc2)Sc2ccccc21)NCc1ccco1", "values": [{"measurement": "inhibition", "setting": "[1]", "value": "49% (inactive)"}, {"measurement": "inhibition", "setting": "mutant strain inhibition", "value": 3.15, "unit": "%"}]}
{"compound": "O=S1(=O)CCC(NC(=S)SCc2ccccc2Br)C1", "note": "(centres undefined)", "values": [{"measurement": "inhibition", "setting": "[1]", "value": "-2.13% (inactive)"}, {"measurement": "inhibition", "setting": "mutant strain inhibition", "value": 13.4, "unit": "%"}]}
{"compound": "CCN(CC)C(=O)Oc1ccc(OC(=O)N(CC)CC)cc1", "values": [{"measurement": "inhibition", "setting": "[1]", "value": "-3.56% (inactive)"}, {"measurement": "inhibition", "setting": "mutant strain inhibition", "value": 8.46, "unit": "%"}]}
{"compound": "CC1(c2ccccc2)CC(C)(C)N(C(=O)c2cc([N+](=O)[O-])cc([N+](=O)[O-])c2)c2ccccc21", "note": "(centres undefined)", "values": [{"measurement": "inhibition", "setting": "[1]", "value": "57% (inactive)"}, {"measurement": "inhibition", "setting": "mutant strain inhibition", "value": 35.9, "unit": "%"}]}
{"compound": "O=C(COC(=O)c1c2c(nc3ccccc13)/C(=C\\c1cccs1)CCC2)Nc1ccccc1Cl", "values": [{"measurement": "inhibition", "setting": "[1]", "value": "15.8% (inactive)"}, {"measurement": "inhibition", "setting": "mutant strain inhibition", "value": 3.86, "unit": "%"}]}
{"compound": "CCNC(=S)N(CCc1c(C)[nH]c2ccc(C)cc12)Cc1ccco1", "values": [{"measurement": "inhibition", "setting": "[1]", "value": "22.5% (inactive)"}, {"measurement": "inhibition", "setting": "mutant strain inhibition", "value": -3.3, "unit": "%"}]}
{"compound": "N/C(=N\\OC(=O)Nc1ccc(Cl)c(Cl)c1)c1ncc(C(F)(F)F)cc1Cl", "values": [{"measurement": "inhibition", "setting": "[1]", "value": "80.3% (active)"}, {"measurement": "inhibition", "setting": "mutant strain inhibition", "value": 78.5, "unit": "%"}]}
{"compound": "COc1ccc(CNc2c(CO)cnc3c2cnn3C)cc1", "values": [{"measurement": "inhibition", "setting": "[1]", "value": "4.76% (inactive)"}, {"measurement": "inhibition", "setting": "mutant strain inhibition", "value": 3.68, "unit": "%"}]}
{"compound": "CCCOc1ccc(C(=O)C(CCC(CNCC)C(=O)c2ccc(OCCC)cc2)CNCC)cc1", "note": "(centres undefined)", "values": [{"measurement": "inhibition", "setting": "[1]", "value": "72.9% (active)"}, {"measurement": "inhibition", "setting": "mutant strain inhibition", "value": 35.9, "unit": "%"}]}
